The sample as a whole holds a higher share of hits than the screen did.
mHTT-CaM PPI inh – inhibitors of human mutant huntingtin-calmodulin interaction; P42858; AlphaScreen His-mHTT/GST-CaM binding, luminescence; inhibition, % at 15 µM; 190,000 tested, 3.6% active; AID 1671202;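 note: 0% = both proteins with DMSO and 100% = one protein alone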
Pf apPOL inh – Pf-apPOL DNA polymerase inhibition; AID 1794808; Recombinant Pf-apPOL, molecular beacon fluorescence, 1.5 h; inhibition, % at 10 µM; 210,000 tested, 0.25% active
Starred values were filed as active, the others as inactive; · = no result given; ! = not active in a repeat. Cut-off read from the data, not from the text of the source: active = inhibition above about 50%; inactive = the rest.

SMILES	mHTT-CaM PPI inh	Pf apPOL inh
CCOc1ncccc1C(=O)Nc1cccc(-c2ccc3nnc(C)n3n2)c1	-6	-4
Cc1ccc(C)c(N2CCN(C3CCCCCC3)CC2)c1	0	-6
CCCc1ccc(OCC(O)CN2CCN(c3ccc(OC)cc3)CC2)cc1 (centres undefined)	61*	1
OCCN(Cc1ccccc1)CC(O)COc1ccc(Cl)cc1Cl (centres undefined)	51*	4
O=C(Nc1c(F)c(F)c(F)c(F)c1F)c1ccccc1	-10	-9
COc1ccc([C@@H]2C[C@H](c3ccccc3)Oc3cc4c(cc32)OCO4)cc1	60*!	0
c1ccc(-c2nc(-c3ccc4c(c3)sc3ccccc34)c(-c3ccccc3)[nH]2)cc1	55*	·
CCCCNC(=O)OCCCN1CCC2(CCC(c3ccccc3)CC2)C1=O (centres undefined)	10	-6
CCN(C)Cc1nc2sc3c(c2c(=O)[nH]1)CCC(C)C3 (centres undefined)	8	0
Cc1ccc2c(c1)-c1c(ssc1=S)C(C)(C)N2C	93*	·
CC(C)c1cc(C2CCCN2C(=O)c2cc(-c3ccc(Br)cc3)on2)on1 (centres undefined)	-6	0
Cc1ccnc(N2CCCC(C(=O)NCCCN3CCN(C)CC3)C2)n1 (centres undefined)	-5	-10
CCCSc1nnc2c(n1)OC(/C=C/c1ccco1)Nc1ccccc1-2 (centres undefined)	54*	2
CSc1nnc2c(n1)OC(c1ccccc1O)Nc1ccccc1-2 (centres undefined)	-4	2
CC1CCN(C(=O)C2c3ccccc3CCN2CC(=O)Nc2ccc(Cl)cc2F)CC1 (centres undefined)	68*	-3
COc1ccccc1C(=O)NCc1cccnc1-c1ccc(F)cc1	-10	-4
CC(C)CNC(=O)C1CCc2nc(N3CCN(C(=O)C4CCC4)CC3)sc2C1 (centres undefined)	-6	-3
Cc1nc(SCc2nc3cc([N+](=O)[O-])c([N+](=O)[O-])cc3[nH]2)c(C#N)c(C)c1Cl	39	-5
O=c1oc(-c2ccco2)nc2cccc(F)c12	·	-11
COc1ccc(-c2c([C@H]3[C@@H]4C=CCC[C@@]4(C)C(=O)N3Cc3ccccc3)ccc3ccccc23)cc1OC	100*	1
CCN1CCN(CCCNC(=O)C2CCN(c3ccc(N4CCCCC4)nn3)CC2)CC1	17	-2
COc1ccc(OC)c(NC(=O)c2cc(C)n(CCN(C)C)c2C)c1	23	-1
CC(C)(Oc1ccc(Cl)cc1)C(=O)NCCc1ccccc1	-38	0
CCCCN(CC)C(=O)Cn1c(=O)n(-c2ccc(F)cc2)c(=O)c2sccc21	-2	-3
O=C(COc1ccc(Cl)cc1)Nc1c2c(nn1-c1cccc(Cl)c1)CSC2	24	-3
SMILES	mHTT-CaM PPI inh	Pf apPOL inh
O=C(CCc1ccccc1)N1CCC(Nc2cccnc2)C1 (centres undefined)	-4	-5
O=C(O)c1cc[n+](CCS(=O)(=O)[O-])cc1	-10	·
Cc1cccc(-n2nnc(C(=O)NCCc3ccccc3)c2N)c1	-4	-2
COc1ccc2nc(NC(=O)Cn3c(-c4ccccc4F)nc4ccccc4c3=O)sc2c1	100*	-8
CC(=O)c1ccc(NC(=O)C2CCN(c3cc(C(=O)N4CCCCC4)ccn3)CC2)cc1	11	4
CC1C(=O)N(c2ccc3c(c2)OCO3)CCN1Cc1ccc(F)cc1 (centres undefined)	11	1
CCCn1cc2c3c(cccc31)CN(C(=O)Nc1cccc(OC)c1)CC2	1	-2
Cc1ccccc1C1CN(C(=O)C(C)C)CC1C(=O)NCC(C)C (centres undefined)	-2	-5
COc1ccc(C2CC(=O)Oc3c(C(CCN4CCCCC4)c4ccc(N(C)C)cc4)c(OC)cc(OC)c32)cc1 (centres undefined)	101*	1
Cc1cccc(C(=O)Nc2ccc3c(c2)OCCO3)c1	-5	-4
Cc1cccc2nnc(N3CCCC(C(=O)N4CCCC4)C3)n12 (centres undefined)	2	-3
CC(C)C(NC(=O)C1CCN(c2ccc(N3CCCCC3)nn2)CC1)c1cccs1 (centres undefined)	1	-8
COc1ccc(CN2CCc3nc(N4CCN(c5ncccn5)CC4)ncc3C2)cc1	100*	-4
Cc1nc2c(C(=O)NCc3ccccc3)c[nH]n2c(=O)c1Cl	46	73*
CC(C)n1c(C(O)c2ccc(OCc3ccccc3)cc2)nc2ccccc21 (centres undefined)	81*	10
Cc1sc2c(c1C)C(=O)NC1(N2)C(=O)N(Cc2ccccc2F)c2ccccc21 (centres undefined)	53*	16
CNCC(O)Cn1c2c(c3ccccc31)CCCC2 (centres undefined)	14	-12
Cc1ccc2[nH]c3c(c2c1)CCCC3NCCCN(C)C (centres undefined)	36	-1
COc1ccc(/C=C2/C=C(c3ccc(Cl)cc3)OC2=O)cc1[N+](=O)[O-]	13	4
Cc1ccc(NC(=O)N2CCCC(CCC(=O)N3CCCCC3)C2)cc1 (centres undefined)	-3	-7
Cc1cccc(NC(=O)N2CCn3cccc3C2C(C)C)c1 (centres undefined)	4	-10
CC(=O)Nc1cc(C(=O)NC2CCCC2)c2ccc(C)nc2c1	100*	16
Cc1oc(C2CCN(S(=O)(=O)c3ccccc3)CC2)nc1C(=O)N1CCCC1	-3	-1
CN(C)c1ccc(CNS(=O)(=O)c2ccc3[nH]c4c(c3c2)CCCCC4)cc1	55*	0
O=C(Nc1ccc(N2CCOCC2)c(Cl)c1)c1ncn[nH]1	82*	2
SMILES	mHTT-CaM PPI inh	Pf apPOL inh
O=C(c1ccc([N+](=O)[O-])cc1)N1N=C(c2ccncc2)CC1(O)C(F)(F)F (centres undefined)	5	83*
O=C(Cn1c(-c2ccccc2Cl)nc2ccccc2c1=O)Nc1ccc(F)c(Cl)c1	100*	-4
CN(CCc1ccccc1)c1cc2c(c3c1ccn3C)C1CCC2O1 (centres undefined)	99*	-2
CC(C)n1c(=O)c(NCc2cccc(F)c2)nc2ccncc21	-5	-22
Cc1cc(C)c2c(c1)[nH]c1nnc(SCC(=O)N3CCN(c4ccccc4)CC3)nc12	74*	1
CC(C)CC1C(=O)N(Cc2cn(CCC3OCCO3)nn2)CCS(=O)(=O)N1Cc1ccc(-c2ccc(Cl)c(Cl)c2)cc1 (centres undefined)	72*	-5
O=C(NC1(c2nc(-c3ccncc3)no2)CCCCC1)c1ccccn1	6	-1
N#CC1=C(N)Oc2cc(N)ccc2C1c1ccc(Cl)c(Cl)c1 (centres undefined)	75*	-12
O=C(Nc1c2c(nn1-c1ccccc1)CSC2)c1cccs1	32	7
O=[N+]([O-])C(/C=C(\Cl)[N+](=O)[O-])=C1Nc2ccccc2N1	88*	3
Cc1ccc2nc(/C(C#N)=C/c3ccc(Cl)cc3)[nH]c2c1	1	9
Oc1c(C=NC2CCCCC2)[nH]c2ccc(Br)c(Cl)c12	76*	9
O=C(NCc1ccccc1)c1cc(N2C(=O)C=CC2=O)ccc1Cl	31	-2
CNC(=O)c1c(NC(C)=O)sc2c1CCCCC2	-2	-40
CC1(C)CC(=O)C2=C(C1)N(c1cccc(C(F)(F)F)c1)C(N)=C(C#N)C2c1cccs1 (centres undefined)	67*	-5
Clc1cccc(C2Oc3ccccc3C3CC(c4ccccc4)=NN32)c1 (centres undefined)	-7	·
O=C(c1ccc(F)cc1)N1CCC(CCNS(=O)(=O)c2cccc3nsnc23)CC1	42	-1
COc1ccc(-c2nc3cccnc3n2C2CCN(C(=O)CCc3ccccc3)C2)cc1 (centres undefined)	86*	-1
